Results from PubChem BioAssay (NCI).
Several values for one entry are separate records, joined by “and”; a condition that tells them apart may be missing. Identical values can stand only once. About 79,000 compounds went through this panel and 15% of them were active in at least one assay; those are over-represented in the sample as a whole. Values without a mark were called inactive. Activity calls are given as the source filed them. No stated cut-off is given here; in the data, active means growth inhibition above about 70%; inactive means the rest.

Legend:
[1] = NCI Yeast Anticancer Drug Screen. Data for the rad50 strain (AID 155);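 further: 0% = growth of vehicle-only cultures of the same strain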; settings: S. cerevisiae rad50 strain growth inhibition, active compounds read high; at 50.0 µM unless noted
Procedure, shortened: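 Yeast carrying a defined DNA repair defect were exposed to test compounds, and growth was compared with vehicle-treated controls to give percent inhibition.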

[2] = NCI Yeast Anticancer Drug Screen. Data for the mec2-1 strain (AID 157); settings: S. cerevisiae mec2-1 strain, active compounds read high; at 50.0 µM unless noted
Procedure, shortened: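 mec2-1 yeast strain, carrying an alteration in DNA damage repair or cell cycle control, was exposed to compounds; growth inhibition was measured relative to vehicle-treated controls.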

[3] = NCI Yeast Anticancer Drug Screen. Data for the sgs1 mgt1 strain (AID 161);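 further: 0% = growth of cultures given vehicle only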; settings: S. cerevisiae sgs1 mgt1 strain, active compounds read high; at 50.0 µM unless noted
Procedure, shortened: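 Compounds are added to genetically altered yeast, and growth is compared with cultures given vehicle alone to give percent inhibition.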

[4] = NCI Yeast Anticancer Drug Screen. Data for the cln2 rad14 strain (AID 165);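 further: 0% = growth equal to vehicle treated cultures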; settings: S. cerevisiae cln2 rad14 strain, active compounds read high; at 50.0 µM unless noted
Procedure, shortened: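 Yeast carrying cln2 and rad14 alterations (cell cycle control and DNA damage repair) were exposed to compounds. Growth inhibition was measured against vehicle-treated controls.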

[5] = NCI Yeast Anticancer Drug Screen. Data for the bub3 strain (AID 167); settings: S. cerevisiae bub3 mutant strain, active compounds read high; at 50.0 µM unless noted
Procedure, shortened: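 Compounds were applied to a genetically altered yeast strain carrying a cell-cycle control defect. Growth inhibition was scored against vehicle-treated controls.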

[6] = NCI Yeast Anticancer Drug Screen. Data for the mlh1 rad18 strain (AID 175); settings: S. cerevisiae mlh1 rad18 strain growth inhibition, active compounds read high; at 50.0 µM unless noted
Procedure, shortened: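 Growth inhibition of the yeast strain was measured after compound exposure and expressed relative to vehicle-treated controls. The strain carries defined defects in DNA damage repair.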

Row | SMILES | growth inhibition [1] | growth inhibition [2] | growth inhibition [3] | growth inhibition [4] | growth inhibition [5] | growth inhibition [6]
1 | CC(=O)N1C(=O)C2(c3ccccc31)c1cccc3c1C(=C1C(=O)OC(=O)C12)C(=O)N3C(C)=O (stereo not drawn) | 64.5% | 22.4% | 52.3% | 9.55% | 8.85% | 48.1%
2 | O=C(O)C(=O)Nc1ccccc1 | -4.45% | -15.5% | -5.5% | -34.8% | 1.65% | -5.8%
3 | O/N=C1/C2CC3CC1(c1ccccc1)CC(/C3=N/O)/C2=N\O (stereo not drawn) | 9.15% | 17.3% | -12.1% | 0.35% | -17.8% | -4.75%
4 | Cc1ccc(S(=O)(=O)c2c3[nH]c4ccccc4nc3n3c2nc2ccccc23)cc1 | -14.2% | -45.5% | -19.2% | -87.3% | -26.8% | -14.3%
5 | O=C1OC(=O)C2C(Cl)C(Cl)C12 (stereo not drawn) | -5.1% | -7.2% | 2.7% | -37.6% | -15.8% | 3.4%
6 | Cc1cc(C)c(S)c(C)c1.[Cu+2] | -29.1% | -10.3% | -5.85% | -53.2% | -28.9% | -2.55%
7 | Clc1cc2cc3cccc[n+]3cc2cc1Cl | 54% | 16.1% | 26.2% | -22.9% | 14.6% | 3.7%
8 | CCSc1nnc(SCC)c2c1ncn2CC | 19.9% | 5.8% | 26.4% | -39.8% | 7.5% | 9.05%
9 | COCc1ccccc1-n1nccc1S(C)=O (stereo not drawn) | -10.9% | 25.4% | 1.8% | 4.1% | 3.25% | -2.6%
10 | COC1OC(COC(=O)c2ccc([N+](=O)[O-])cc2)C2SC12 (stereo not drawn) | 9.5% | -9.1% | 1.8% | -27.6% | 6.7% | 2.65%
11 | CC1=Nc2ccc([N+](=O)[O-])cc2C1(C)C | -0.35% | 5.1% | -7.55% | -2.15% | -16.1% | -5.45%
12 | CCC[n+]1nc2ccccc2c(=Nc2ccccc2[N+](=O)[O-])[n-]1 | 8.65% | 8.75% | 2.75% | 7.8% | 12.3% | 2.45%
13 | CC1(C)CC(=O)C=C(n2ccccc2=O)C1 | 2.7% | -5.3% | 0.15% | 7.5% | -19.8% | -1.8%
14 | CCCOC(=O)c1ccc(O)cc1.[Cu+2] | 5% | -13.3% | -14% | -34.4% | -3.05% | 12.7%
15 | O=C(O)C1=CCCc2ccc3ccccc3c21 | 10.2% | 6% | 0.2% | -20.4% | -27.9% | 6.25%
16 | Cc1cccc(Cl)c1NC(=O)c1c(Cl)c(Cl)c(Cl)c(Cl)c1C(=O)O | 11.4% | 10.6% | -0.35% | -30.1% | -1.65% | 22.2%
17 | NC(=S)Cc1ccncc1 | 12.8% | 6.15% | 3.45% | 1.15% | 5.55% | 2.65%
18 | N=c1ccccn1CC(O)COc1ccc(Cl)cc1 (stereo not drawn) | 11.8% | -10.1% | -8.85% | -17.9% | -2.5% | -16.6%
19 | SCCNCc1ccccc1 | 20.9% | -13.1% | 6.9% | 9.85% | 6.9% | 10.2%

Row | SMILES | growth inhibition [1] | growth inhibition [2] | growth inhibition [3] | growth inhibition [4] | growth inhibition [5] | growth inhibition [6]
20 | C=C(c1ccccc1)C1ON(C)CCc2cc(OC)c(OC)cc21 (stereo not drawn) | 3.65% | 15.4% | 14.3% | 5.85% | 33.6% | 5.45%
21 | O=C1Oc2ccccc2C(=O)/C1=C/N1C(=O)N/C(=C\c2cccc(O)c2)C1=O | 21.9% | 19.9% | 37.6% | 45.5% | 15.7% | -7.5%
22 | O=C(O)C(=O)c1c(O)[nH]c2ccccc12 | 1.35% | -10.1% | 11.5% | -14.8% | -8% | 17.6%
23 | OCC[P+](c1ccccc1)(c1ccccc1)c1ccccc1 | 17.6% | 12.1% | -6.2% | 16.4% | -6.05% | -11.3%
24 | Cl | -13.4% and -6.25% | -29.2% and 17.5% | -10.4% and 1.8% | -0.9% and 2.2% | -5.15% and -38% | -16% and -32.6%
25 | CC(C)c1ccccc1NC(=O)CCC(=O)NN | -11.1% | -7.95% | -7.95% | 6.1% | -17.8% | -11.7%
26 | [N-]=[N+]=Nc1cccc(-c2n[nH]c(Cl)cc2=O)c1 | -19.9% | -11.6% | -38.6% | 3.1% | -10.9% | -34%
27 | O=[N+]([O-])c1ccccc1N1CCCCC1 | 23.9% | 7.05% | 14.9% | 25.6% | -4.05% | 27.2%
28 | CC1CC(=O)CC(C)(C)N1 (stereo not drawn) | -9.4% | -9% | 3.2% | -2.4% | 5.85% | -7.25%
29 | CCCCCCCC1C(=O)OC2CC3C(C)=CC(=O)C(O)C3(C)C3C4(O)OCC23C1C(C)C4O (stereo not drawn) | 91.5% (active) | 92.3% (active) | 91% (active) | 91.4% (active) | 90.2% (active) | 92.1% (active)
30 | COc1ccc(/C(C)=C\C(=O)O)cc1 | -1.95% | -3.2% | -9.55% | -43.2% | -40% | 7.15%
31 | CC(=O)OC1CC2CC1C1OC21 (stereo not drawn) | -2.25% | -15.3% | -22.1% | -1.8% | -11.7% | -6.65%
32 | C=C(C)C1CC[C@@](C)(O)[C@H](C#N)C1 (stereo partly drawn) | 6.15% | -15.7% | -22.8% | -12.2% | -38.5% | -44%
33 | CC(/C=C/C(=O)c1sc(-n2nc(-c3ccccc3)cc2-c2ccccc2)nc1C)=C\c1ccccc1 | 21.9% | 5.25% | 25.9% | 8.85% | 44.8% | 20.7%
34 | CC(=O)N(C)c1ccccc1 | -19.2% | -20.9% | -16.4% | -40.5% | -8.45% | -7.55%
35 | O=C(c1ccccc1)C1CC1C(=O)c1ccccc1 (stereo not drawn) | -3.55% | -11.8% | -6.1% | -61.5% | 38.3% | -3.45%
36 | O=[N+]([O-])c1ccc(N/N=C2/CC3CCC2C3)c([N+](=O)[O-])c1 (stereo not drawn) | -4.3% | -21.4% | 0.8% | -7.05% | 5.6% | 0.55%
37 | O=C1c2ccccc2C(=O)N1C/C=C/CO | 11.5% | 8.75% | -1.45% | 7.6% | 0.95% | 1.15%
38 | CC1(C)SC=C2C1=CSC2(C)C | 0.2% | 2.1% | -6.35% | -26.2% | 4.6% | -3.65%
